Assay results: PubChem BioAssay
Calls of active or inactive are those of the source.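 How the source made its calls, unless noted: active means visual image review flags a hit and inhibition of aggregation exceeds 20%; inconclusive means visual hit but inhibition at or below 20%; inactive means no hit on visual image review.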

Experiment: inhibitors of TNFa-induced NFkB p65 translocation, primary screen, imaging, HUVEC, MLSMR starter and 10KST1 sets (AID 438;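 active means inhibition above 20% together with a positive visual image hit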;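 further: compound added about 3h40 before a 20 min TNFalpha stimulation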;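 on inhibition: signal is the nuclear over cytoplasmic p65 intensity ratio per well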)
Conditions: HUVEC TNFa-induced p65 nuclear translocation; cell count: measured here: nuclei count (cytotoxicity indicator), at 2.08 µM; inhibition: at 2 µM, stronger effect = higher value, 0% TNFa-plus-vehicle, 100% no-TNFa wells

SMILES	cell count	inhibition
COc1ccc2c(c1)C(=O)N(c1ccccc1OC)C(=O)C2	320	-3.9% (inactive)
CCC(C)(C)n1nnnc1C(c1cc2cc(OC)ccc2[nH]c1=O)N1CCc2ccccc21 (stereo not given)	411	-18.4% (inactive)
Cc1cc(C)cc(-n2nnc(C(=O)NCc3ccc4c(c3)OCO4)c2N)c1	571	7.5% (inactive)
c1ccc(-c2cc(N3CCCCC3)ncn2)cc1	327	0.7% (inactive)
Cn1c(=O)[nH]c(=O)c2c1nc(N1CCNCC1)n2CCOc1ccccc1	321	-3.8% (inactive)
O=c1c[n+]([O-])c2ccccc2n1OCc1c(F)cccc1F	744	-6% (inactive)
CCC(C)(C(=O)NC1CCCC1)N(C(=O)c1cnccn1)c1c(C)n(C)n(-c2ccccc2)c1=O (stereo not given)	568	3.8% (inactive)
COCCOC(=O)c1[nH]c2c(c1C)C(=O)CC(c1ccco1)C2 (stereo not given)	930	12.1% (inactive)
O=C(O)c1ccccc1S(=O)(=O)NCC(O)COc1ccc(Br)cc1 (stereo not given)	435	3.5% (inactive)
COc1cc(C)c(N)cc1C(C)C	422	-5.6% (inactive)
Cc1ccc(-c2cc3nc4c(c(=O)n3[nH]2)CCCC4)cc1	663	-11% (inactive)
CCCN1CCN(CCCNC(=O)Cn2ncc3c4ccccc4n(C)c3c2=O)CC1	509	-3% (inactive)
Cc1nn(-c2ccc(F)cc2)c2c1cc(C#N)c1nc3ccccc3n12	664	9.6% (inactive)
C=CCOC(=O)C1=C(C)OC(N)=C(C#N)C1c1ccc2c(c1)OCO2 (stereo not given)	229	13.4% (inactive)
Cn1c(=O)c2c(nc(Br)n2CCSc2nnnn2-c2ccccc2)n(C)c1=O	294	-3.4% (inactive)
O=C(NC1CC1)C1CCN(c2ccc(S(=O)(=O)N3CCOCC3)cc2)CC1	735	-4.1% (inactive)
CCOc1ccc(C2C(C#N)=C(N)Oc3cc(C)n(Cc4ccco4)c(=O)c32)cc1OC (stereo not given)	746	2.4% (inactive)
COc1ccc(C2CC(c3ccc(Cl)cc3Cl)n3nc(N)nc3N2)cc1 (stereo not given)	461	-1.8% (inactive)
CCn1c(C(=O)N2CCC(C(=O)NCc3ccc4c(c3)OCO4)CC2)cc2sccc21	505	-0.9% (inactive)
O=C(Nc1cccc(O)c1)c1ccccc1	474	18.5% (inactive)

SMILES	cell count	inhibition
CCCCN(C)CCCNC(=O)CC1Oc2ccccc2NC1=O (stereo not given)	585	-2.7% (inactive)
Cc1ccc(-c2ccc(=O)n(CCC(=O)NCCN3CCCCC3C)n2)cc1 (stereo not given)	216	4.2% (inactive)
O=C(NCc1nc2ccccc2[nH]1)c1ccc(Cl)c(S(=O)(=O)N2CCCC2)c1	594	-15.4% (inactive)
CCn1c(=O)c(C(=O)NCCc2ccccc2)c(O)c2ccccc21	724	-0.3% (inactive)
c1cn(CC2(Cn3ccnc3)COC2)cn1	793	-6.2% (inactive)
COc1ccc(Br)cc1S(=O)(=O)N1CC(C)OC(C)C1 (stereo not given)	359	2.8% (inactive)
COc1ccc(CN2C(=O)[C@@H]3C(c4ccc(F)cc4)=NO[C@@H]3C2=O)cc1	338	-10.5% (inactive)
O=C(Cn1cnc2c(nnn2Cc2ccccc2)c1=O)c1ccc(Cl)cc1	561	8.2% (inactive)
O=C(CN1C(=O)COc2ccccc21)N(Cc1cccnc1)Cc1ccccc1F	661	-2.9% (inactive)
CN(Cc1ccccc1)c1nc2c(c(=O)[nH]c(=O)n2C)n1Cc1ccccc1Cl	364	-1% (inactive)
CCCS(=O)(=O)Nc1c(C(=O)O)[nH]c2ccccc12	665	-11.9% (inactive)
Cc1oc2c(CN3CCOCC3)c(O)ccc2c(=O)c1-c1ccc(Br)cc1	543	1.4% (inactive)
CCOC(=O)CSc1nc2sc(C)c(C)c2c(=O)n1C	259	12.5% (inactive)
CSc1nc(N)nc(SCCS(=O)(=O)c2ccc(Cl)cc2)c1C#N	401	2.8% (inactive)
COc1ccc(OC)c(NC(=O)C2C3CC4OC(=O)C2C4C3)c1 (stereo not given)	318	-5.7% (inactive)
CCn1c2ccccc2c2cc(Nc3cc(C)nc4ncnn34)ccc21	513	8.5% (inactive)
CC(C)CSc1nc2ccccc2n1CC(N)=O	314	3% (inactive)
COc1cccc(-c2cc(C(=O)N3CCc4ccccc4C3)no2)c1	550	-17% (inactive)
Cc1ccc(CCNC(=O)C2CCC(=O)N2C2CCCC2)cc1 (stereo not given)	703	-1.3% (inactive)
CCOn1c(=O)c(=O)n(OCc2ccccc2)c2ccccc21	355	0.3% (inactive)

Experiment: inhibitors of mutant huntingtin aggregation, primary screen, imaging, exon1htt(103Q)mCFP cells, high-content imaging (AID 483);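 further: compound exposure lasted 3 days before fixation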;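 on nuclei count: percent of the per-plate median nuclei count of sample wells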
Conditions: exon1htt(103Q)mCFP cell line, aggregate imaging, at 2 µM; inhibition of aggregation: stronger effect = higher value; nuclei count: measured here: cell count, toxicity

SMILES	inhibition of aggregation	nuclei count [%]
COc1ccc2c(c1)C(=O)N(c1ccccc1OC)C(=O)C2	-3.2% (inactive)	80.8
CCC(C)(C)n1nnnc1C(c1cc2cc(OC)ccc2[nH]c1=O)N1CCc2ccccc21 (stereo not given)	9.8% (inactive)	100
Cc1cc(C)cc(-n2nnc(C(=O)NCc3ccc4c(c3)OCO4)c2N)c1	-33.1% (inactive)	108
c1ccc(-c2cc(N3CCCCC3)ncn2)cc1	-3.9% (inactive)	101
Cn1c(=O)[nH]c(=O)c2c1nc(N1CCNCC1)n2CCOc1ccccc1	2.5% (inactive)	104
O=c1c[n+]([O-])c2ccccc2n1OCc1c(F)cccc1F	-13.7% (inactive)	87.6
CCC(C)(C(=O)NC1CCCC1)N(C(=O)c1cnccn1)c1c(C)n(C)n(-c2ccccc2)c1=O (stereo not given)	7% (inactive)	91.3
COCCOC(=O)c1[nH]c2c(c1C)C(=O)CC(c1ccco1)C2 (stereo not given)	-345% (inactive)	2.7
O=C(O)c1ccccc1S(=O)(=O)NCC(O)COc1ccc(Br)cc1 (stereo not given)	-17% (inactive)	106
COc1cc(C)c(N)cc1C(C)C	5.2% (inactive)	81.4
Cc1ccc(-c2cc3nc4c(c(=O)n3[nH]2)CCCC4)cc1	-8.5% (inactive)	73.1
CCCN1CCN(CCCNC(=O)Cn2ncc3c4ccccc4n(C)c3c2=O)CC1	-2.1% (inactive)	101
Cc1nn(-c2ccc(F)cc2)c2c1cc(C#N)c1nc3ccccc3n12	29.9% (inactive)	69.3
C=CCOC(=O)C1=C(C)OC(N)=C(C#N)C1c1ccc2c(c1)OCO2 (stereo not given)	-3% (inactive)	90.4
Cn1c(=O)c2c(nc(Br)n2CCSc2nnnn2-c2ccccc2)n(C)c1=O	19% (inactive)	94.6
O=C(NC1CC1)C1CCN(c2ccc(S(=O)(=O)N3CCOCC3)cc2)CC1	-4.3% (inactive)	110
CCOc1ccc(C2C(C#N)=C(N)Oc3cc(C)n(Cc4ccco4)c(=O)c32)cc1OC (stereo not given)	9.6% (inactive)	74
COc1ccc(C2CC(c3ccc(Cl)cc3Cl)n3nc(N)nc3N2)cc1 (stereo not given)	-8.9% (inactive)	66.5
CCn1c(C(=O)N2CCC(C(=O)NCc3ccc4c(c3)OCO4)CC2)cc2sccc21	-30.3% (inactive)	75.4
O=C(Nc1cccc(O)c1)c1ccccc1	6% (inactive)	98.6

SMILES	inhibition of aggregation	nuclei count [%]
CCCCN(C)CCCNC(=O)CC1Oc2ccccc2NC1=O (stereo not given)	18.9% (inactive)	104
Cc1ccc(-c2ccc(=O)n(CCC(=O)NCCN3CCCCC3C)n2)cc1 (stereo not given)	-7.7% (inactive)	86.5
O=C(NCc1nc2ccccc2[nH]1)c1ccc(Cl)c(S(=O)(=O)N2CCCC2)c1	-35.2% (inactive)	101
CCn1c(=O)c(C(=O)NCCc2ccccc2)c(O)c2ccccc21	-18.1% (inactive)	96.4
c1cn(CC2(Cn3ccnc3)COC2)cn1	-13.4% (inactive)	104
COc1ccc(Br)cc1S(=O)(=O)N1CC(C)OC(C)C1 (stereo not given)	-12.3% (inactive)	94
COc1ccc(CN2C(=O)[C@@H]3C(c4ccc(F)cc4)=NO[C@@H]3C2=O)cc1	-8.2% (inactive)	87.7
O=C(Cn1cnc2c(nnn2Cc2ccccc2)c1=O)c1ccc(Cl)cc1	-6.2% (inactive)	86.3
O=C(CN1C(=O)COc2ccccc21)N(Cc1cccnc1)Cc1ccccc1F	-5.5% (inactive)	77.4
CN(Cc1ccccc1)c1nc2c(c(=O)[nH]c(=O)n2C)n1Cc1ccccc1Cl	-1.2% (inactive)	108
CCCS(=O)(=O)Nc1c(C(=O)O)[nH]c2ccccc12	-26.1% (inactive)	108
Cc1oc2c(CN3CCOCC3)c(O)ccc2c(=O)c1-c1ccc(Br)cc1	6.2% (inactive)	105
CCOC(=O)CSc1nc2sc(C)c(C)c2c(=O)n1C	25.6% (inactive)	76.8
CSc1nc(N)nc(SCCS(=O)(=O)c2ccc(Cl)cc2)c1C#N	24.9% (inactive)	95.8
COc1ccc(OC)c(NC(=O)C2C3CC4OC(=O)C2C4C3)c1 (stereo not given)	6.4% (inactive)	117
CCn1c2ccccc2c2cc(Nc3cc(C)nc4ncnn34)ccc21	7.5% (inactive)	3
CC(C)CSc1nc2ccccc2n1CC(N)=O	-6.3% (inactive)	109
COc1cccc(-c2cc(C(=O)N3CCc4ccccc4C3)no2)c1	1% (inactive)	111
Cc1ccc(CCNC(=O)C2CCC(=O)N2C2CCCC2)cc1 (stereo not given)	6.9% (inactive)	97.5
CCOn1c(=O)c(=O)n(OCc2ccccc2)c2ccccc21	13% (inactive)	97.7
